# Compounds with a hit are over-represented: about 9.2% of the library has one in this group of screens.
# JMJD2E inh: inhibitors of human JMJD2E histone demethylase; B2RXH2; JMJD2E catalytic domain, FDH-coupled NADH fluorescence (FDH is formaldehyde dehydrogenase); Potency, µM (titrated, usually from 57.1 µM), without a hit: at the top dose activity change, negative = inhibition, usual class: inhibitors; 230,000 tested, 1.6% active; AID 2147;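 note: 0% = wells with enzyme and -100% = buffer wells without enzyme; nearly all actives have a fitted effect of over 50% in size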
# Target sequence (B2RXH2 1-337 limits assumed): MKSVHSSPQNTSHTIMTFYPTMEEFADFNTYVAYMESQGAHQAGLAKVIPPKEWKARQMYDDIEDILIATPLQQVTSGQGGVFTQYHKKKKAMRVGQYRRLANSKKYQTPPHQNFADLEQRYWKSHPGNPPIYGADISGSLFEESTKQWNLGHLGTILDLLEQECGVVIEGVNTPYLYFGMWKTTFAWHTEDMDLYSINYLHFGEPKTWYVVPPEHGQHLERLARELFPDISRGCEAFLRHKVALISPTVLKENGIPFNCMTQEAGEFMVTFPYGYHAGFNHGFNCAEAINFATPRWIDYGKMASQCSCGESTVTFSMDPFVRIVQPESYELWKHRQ
# Lamin A splicing: changes lamin A minigene splicing in HeLa cells | HeLa LMNA splicing GFP/RFP minigene ratio, 48 h | Potency, µM (doses to about 46.1 µM), without a hit: top-dose ratio change, negative = inhibition, most hits filed as inhibitors | 200,000 tested, 0.01% active | AID 1487; active = well fitted inhibition curve with a large enough effect in the signal ratio, with a control signal flat, not every such curve was filed as active; inconclusive = small, poorly fitted or top-dose-only effect, or effect the other way, or a change in a side signal; the % refers to the signal ratio; note: % is set by controls: 0 for no effect and ±100 for the full control effect
#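 S3 HeLa stable clones carrying a lamin A-EGFP splicing minigene plus DsRed2 were seeded at 600 cells/well in Opti-MEM with 2% FBS, pin-dosed and incubated 48 h at 37°C. Acumen cytometry (488 nm) gave the GFP/RFP total-intensity ratio.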
# HTT ATP protect: Huntington cell model cytoprotection by ATP luminescence; PC12 HTT-Q103 induced, cytoprotection, ATP luminescence, 40 h; Potency, µM (doses to about 56.4 µM), inactives show cytoprotection (ATP increase), actives largely listed as activators; 230,000 tested, 0.14% active; active = well fitted curve in the direction sought with a large enough effect; inconclusive = small, poorly fitted or top-dose-only effect, or another doubt; inactive = no such curve, though single readings can be large; an effect the other way counts as inactive or inconclusive; note: % of control where 0% means no effect; nearly all actives have a fitted effect of over 45% in size
#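 Quantitative HTS on tebufenozide-induced (100 nM) PC12 cells expressing HTTQ103 exon 1–GFP; compounds tested as a concentration series; survival measured via cellular ATP.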
# ALDH1A1 inh: blocks purified human ALDH1A1 activity. Potency, µM (titrated, usually from 75.3 µM), for the others: at the top dose activity, negative = inhibition, most hits filed as inhibitors. Purified ALDH1A1, NADH fluorescence, propionaldehyde substrate. P00352. 220,000 tested, 7.3% active;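 note: plate controls were no enzyme wells and a reference inhibitor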
# HTT aggregate: reduces HttQ103-GFP aggregates in PC12 cells | 220,000 tested, 1.1% active | PC12 HttQ103-GFP aggregates, Acumen cytometry, 40 h | Potency, µM (highest dose often 46.1 µM), for the others: at the top dose activity change, negative = inhibition, hits mostly inhibitors | AID 1688; active = well fitted curve in the direction sought with a large enough effect; inconclusive = small, poorly fitted or top-dose-only effect, or another doubt; inactive = no such curve, though single readings can be large; an effect the other way counts as inactive or inconclusive; note: % is set by controls: 0 for no effect and ±100 for the full control effect; nearly all actives have a fitted effect of over 60% in size
#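 Multiplexed with ATP-based cell death, this channel scores GFP aggregates in PC12 cells expressing inducible HTTex1-Q103-GFP. Induction used 100 nM tebufenozide; compounds were tested in concentration series.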
# HPGD block: blocks human HPGD enzyme activity; purified HPGD, NADH fluorescence kinetic, PGE2 substrate; Potency, µM, inactives show at the highest dose activity change, negative = inhibition, actives largely listed as inhibitors; P15428; 150,000 tested, 4.3% active; AID 894; note: % is set by controls: 0 for no effect and ±100 for the full control effect
# Target sequence (P15428 whole entry, looked up): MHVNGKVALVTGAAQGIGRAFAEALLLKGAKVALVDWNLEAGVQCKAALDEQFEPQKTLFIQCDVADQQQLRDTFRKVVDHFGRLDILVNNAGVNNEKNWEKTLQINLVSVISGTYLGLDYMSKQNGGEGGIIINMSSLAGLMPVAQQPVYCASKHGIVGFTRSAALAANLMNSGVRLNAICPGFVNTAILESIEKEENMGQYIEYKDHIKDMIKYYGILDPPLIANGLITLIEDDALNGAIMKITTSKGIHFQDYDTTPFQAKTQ
#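 NADH formation kinetics: reaction with 30 uM PGE2 and 1 mM NAD+ (final), 20 nM enzyme, Tris-HCl pH 8 with Tween 20, after 15 min compound preincubation at room temperature. Fluorescence change, last versus first of five reads.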
# * marks the source's active call; other numbers are inactive results; u = inconclusive; x = not tested or not shown; [ ] = remark or other dose. Unless noted, calls come from the whole dose curve; as a rule, active = well fitted inhibition curve with a large enough effect (not every such curve was filed as active); inconclusive = small, poorly fitted or top-dose-only effect, or another doubt; inactive = no such curve, though single readings can be large or run the other way. Potency is the fitted concentration of half-maximal effect.
SMILES,JMJD2E inh,Lamin A splicing,HTT ATP protect,ALDH1A1 inh,HTT aggregate,HPGD block
O=C(O)CN1C(=O)c2ccc(Oc3cccc4c3C(=O)N(CC(=O)O)C4=O)cc2C1=O,-0.1%,-2.9%,-17.3%,-0.4%,-6.1%,-7.3%
CCn1nnnc1SCC(=O)Nc1nc(-c2cccs2)cs1,11.1%,-10.3%,10.8%[10 µM],3.16µM*,17.2%,-17.9%
O=C(Cc1cccs1)NC1CC(=O)N(c2ccc(F)cc2)C1 (stereo unspecified),x,-7.0%[46 µM],x,x,x,x
Cc1ccc(-n2c(SCn3nnc4ccccc4c3=O)nnc2-c2cccnc2)c(C)c1,-14.7%,20.9%,-9.3%,22.4µM*,-2.5%,-20.9%
O=C(NCc1cccs1)c1ccc(S(=O)(=O)N2CCCCC2)cc1,-4.1%,-14.3%[46 µM],-28.0%,-14.1%,-7.2%,x
Cc1c(Cl)c(C(=O)NNC(=S)Nc2ccccc2)nn1C,10µM*,-16.6%,-3.5%,4.8%,4.3%,-10.7%
CC(=O)c1sc(NC(=O)C2(F)C(F)(F)C(F)(F)C(F)(F)C(F)(F)C2(F)F)nc1C,-2.0%,u,-5.2%[0.074 µM],-11.4%,1.41µM*,-16.6%
Cc1ccc(C(=O)C2CCN(CC(=O)N3CCN(c4ccc(F)cc4)CC3)CC2)cc1,-6.4%,u,-26.3%,-11.6%,-25.7%,x
CCOc1ccc(Sc2cc(C(=O)NCCc3ccc(OC)c(OC)c3)c3ccccc3n2)cc1,x,-0.4%[46 µM],x,x,x,x
O=C(CCl)N(C/C=C/c1ccccc1)c1ccc2c(c1)OCCO2,-13.1%,u,-43.0%,0.794µM*,u,x
Cc1cccc(-c2n[nH]c(=S)n2/N=C/c2ccco2)c1,-1.9%,x,19.1%[10 µM],x,-4.3%[9.22 µM],x
CCCCN1C(=O)C(NC(=O)CC(C)C)(C(F)(F)F)C2=C1CC(C)(C)CC2=O (stereo unspecified),4.6%,4.7%,6.3%,29.6%,5.9%,0.8%
COC(=O)c1sccc1NC(=O)CN(C)NS(=O)(=O)c1ccc(F)cc1,4.8%,-3.7%,-11.3%,1µM*,-10.1%,-2.8%
CC(C)(C)C1CCC(=NNC(=O)c2cc3c(s2)CCCC3)CC1 (stereo unspecified),3.0%,-16.9%,24.8%[10 µM],3.98µM*,-8.1%,-15.8%
CC(C)C[C@@H](NC(=O)[C@@H](Cc1ccccc1)NC(=O)c1cnccn1)B(O)O,x,x,-83.3%,x,-18.2%,x
COc1ccc(OCc2cccc(C(=O)NN)c2)cc1,65.9%,u,x,0.316µM*,1.0%,-16.1%
COc1cc2c(c3oc(-c4ccccc4)cc(=O)c13)C=CC(C)(C)O2,-13.1%,x,12.8%[10 µM],10µM*,10.4%[9.22 µM],x
Cc1ccc(S(=O)(=O)NCc2ccc(C(=O)NCc3cccnc3)cc2)cc1,-18.4%,x,x,u,0.3%,x
C=C1C2(C(=O)NCc3ccco3)CCC(C2)C1(C)C (stereo unspecified),-5.5%,-7.0%,4.7%[10 µM],-6.4%,-11.7%,25.1µM*
COc1cccc(C(=O)Nc2cccc(-c3cn4ccsc4n3)c2)c1OC,x,-20.6%[46 µM],x,x,x,x
CC(C)(C)c1csc(NC(=O)Cn2cnc3ccccc3c2=O)n1,0.5%,2.6%,12.3%[10 µM],12.6µM*,-7.3%,20µM*
CN(C)c1ccc(C2N(C(=O)N3CCOCC3)CCN2S(=O)(=O)c2ccccc2)cc1 (stereo unspecified),-4.4%,10.7%,-16.9%,1µM*,8.6%,-14.4%
O=C1C(c2c(O)[nH]c3ccccc23)=Nc2ccccc21,-0.8%,7.3%[46 µM],u,15.9%,x,x
Clc1nnc(NN=C2CCCC2)c2ccccc12,u,u,x,2.82µM*,4.3%,-14.2%
O=C(OCc1nnc(-c2ccccc2)o1)c1ccc2c(c1)OCCO2,-8.4%,-2.7%[0.0737 µM],8.6%,5.8%,8.1%,7.94µM*
SMILES,JMJD2E inh,Lamin A splicing,HTT ATP protect,ALDH1A1 inh,HTT aggregate,HPGD block
CC1=NN(c2ccccc2)C(=O)/C1=C\C=C\c1ccccc1,-13.1%,x,-10.1%[10 µM],u,-0.6%[9.22 µM],x
CCc1c(C)sc(NC(=O)Cn2nc(C)c([N+](=O)[O-])c2C)c1C(N)=O,-5.1%,10.4%[46 µM],3.9%[10 µM],7.08µM*,25.0%[9.22 µM],x
Cc1nc2ccc(C(=O)N/N=C/c3cc([N+](=O)[O-])ccc3O)cc2[nH]1,35.5µM*,x,x,u,-8.0%,x
O=[N+]([O-])c1cccc(S(=O)(=O)c2cccc([N+](=O)[O-])c2)c1,4.1%,-14.3%[46 µM],-22.6%,-2.5%,u,x
Cc1ccc(-n2[nH]c(C)c(/C=N/NC(=O)c3ccc([N+](=O)[O-])cc3)c2=O)c(C)c1,u,x,-134.3%,5.4%,12.6µM*,x
Cc1ccc(C(=O)CC2(O)C(=O)N(CCc3ccccc3)c3ccc(Br)cc32)o1 (stereo unspecified),-4.4%,-5.6%,0.7%[0.074 µM],u,15.5%,-13.7%
O=C(NCc1cccnc1)c1cc(S(=O)(=O)N2CCCCC2)ccc1Cl,-1.8%,-8.9%,-11.4%,20µM*,-17.0%,-6.6%
CCOC(=O)C1=C(CN2CCN(c3ccc(OC)cc3)CC2)NC(=O)NC1c1ccc(OC)cc1 (stereo unspecified),x,3.5%[46 µM],x,x,x,x
Cn1ncc(C(N)=O)c1NC(=S)NC(=O)c1ccc(Br)o1,-3.5%,1.6%[46 µM],-27.0%,7.94µM*,1.0%,x
O=C(NN=C1CCC(c2ccccc2)CC1)c1cc2c(s1)CCCC2 (stereo unspecified),-0.4%,-5.2%,-1.9%[10 µM],7.94µM*,-8.0%,-9.5%
O=C(/C=C/c1ccco1)NC(=S)Nc1ccccn1,u,-1.8%,-1.8%,u,13.3%,15.8µM*
CCn1c(SCC(=O)Nc2nccc(C)n2)nc2ccccc21,-21.4%,-12.1%[46 µM],0.1%[10 µM],u,18.4%[9.22 µM],x
CC1(C)CC2(CC(c3ccccc3F)c3ccc(O)c(O)c3O2)NC(=S)N1 (stereo unspecified),10µM*,-16.3%[46 µM],22.5%[10 µM],u,25.1%[9.22 µM],x
COc1ccc(S(=O)(=O)Nc2ccccc2OC)cc1NC(=O)c1cc2ccccc2oc1=O,1.5%,-3.6%,-0.2%[10 µM],14.3%,1.5%,x
Cc1ccc(C(=O)O[C@H](C(=O)O)[C@@H](OC(=O)c2ccc(C)cc2)C(=O)O)cc1 (tested in a mixture with another compound),0.3%,-24.4%,x,-0.6%,x,-6.1%
N#C/C(=C\c1cn(Cc2ccccc2C#N)c2ccccc12)C(=O)NCc1cccs1,-29.0%,8.2%,-12.8%,7.94µM*,-1.2%,u
Cc1cc(C)cc(OC2CCCCC2NS(=O)(=O)c2ccccc2)c1 (stereo unspecified),-0.8%,-6.8%,-9.2%[10 µM],12.6µM*,3.1%,-14.7%
CCOc1ccc(NC(=O)CN2C(=O)c3ccccc3Sc3ccc(C(=O)OC)cc32)cc1,x,19.7%[46 µM],x,x,x,x
COCc1nnc(NC(=O)CSc2ccccc2)s1,8.6%,3.1%,3.1%,2.7%,-6.0%,-3.6%
CC(NC(=O)CCCN1C(=O)CCn2nc(-c3cn(C)c4ccccc34)cc21)c1ccccc1 (stereo unspecified),x,-15.8%[46 µM],x,x,x,x
COC(=O)c1c(NC(=O)CN2CCN(c3cccc(Cl)c3)CC2)sc(C)c1C,u,6.4%,-83.5%[10 µM],5.3%,u,u

# From PubChem
